# Measurements as given in PubChem BioAssay (NCI).
# This is part of a sample that, as a whole, favours compounds with a hit. Of some 83,000 tested, about 20% had one in any assay.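 Activity criterion: percent growth below 10, measured after cells in 96-well plates were exposed to a single compound concentration for 48 hours.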 Unmarked numbers belong to inactive results. Active and inactive are the calls of the source.
# Experiments:
# Experiment in all cases: NCI-60 one-dose screen, 48 h (100 = growth as untreated, 0 = no growth, -100 = all killed)
# Conditions in all cases: 10 µM unless noted
# [1] = tested on: NCI-H226 lung
# [2] = tested on: NCI-H322M lung
# [3] = tested on: HOP-62 NSCLC
# [4] = tested on: NCI-H460 lung
# [5] = tested on: HOP-92 NSCLC
# [6] = tested on: NCI-H522 lung
# [7] = tested on: A549/ATCC NSCLC
# [8] = tested on: 786-0 renal
# [9] = tested on: COLO 205 colon
# [10] = tested on: DU-145 prostate
# [11] = tested on: K-562 leukemia
# [12] = tested on: MALME-3M melanoma
# [13] = tested on: MDA-MB-231 breast
# [14] = tested on: RXF 393 renal
# [15] = tested on: SF-268 CNS
# [16] = tested on: SF-295 CNS
# [17] = tested on: SF-539 CNS
# [18] = tested on: UACC-257 melanoma
# [19] = tested on: M14 melanoma
SMILES,growth [1],growth [2],growth [3],growth [4],growth [5],growth [6],growth [7],growth [8],growth [9],growth [10],growth [11],growth [12],growth [13],growth [14],growth [15],growth [16],growth [17],growth [18],growth [19]
CN1C(=O)/C(=C/c2cn(-c3ccccc3)nc2-c2ccccc2)SC1=S,98.3%,107%,97.9%,101%,51.4%,90.2%,102%,107%,124%,105%,92.6%,114%,92.8%,110%,104%,89.6%,99.5%,106%,103%
COc1ccc(-c2ccc3cnc4sc(-c5ccc(OC)cc5)nc4c3n2)cc1,85.7%,86.7%,97.8%,102%,100%,87.4%,93.1%,106%,104%,107%,96.6%,111%,89.6%,107%,95.4%,100%,91.5%,106%,115%
COc1ccc(OC)c(-c2c(C#N)c(-c3cccs3)nc3c2c(-c2ccccc2)nn3-c2ccccc2)c1,102%,110%,105%,,106%,87.8%,101%,103%,110%,111%,106%,106%,105%,109%,97.4%,101%,93.5%,105%,105%
O=C(Cn1cc(CN2CCCCCC2)nn1)Nc1ccc2c(ccn2Cc2ccccc2)c1,81.5%,94.8%,80.6%,102%,,86.9%,92.3%,87.8%,88.9%,101%,79.5%,91.1%,86%,91.4%,93.6%,99.6%,92.6%,101%,94.1%
COC(=O)c1c2c(c(C)[n+]([O-])c1C)C(=O)C=C(NCc1ccc(OC)cc1)C2=O,-8.68% (active),-6.26% (active),3.79% (active),-3.91% (active),,-19.5% (active),-18.4% (active),3.11% (active),-54% (active),-83.7% (active),0.821% (active),-97.4% (active),-6.3% (active),-32.7% (active),-22.4% (active),-62.5% (active),-80.7% (active),-77% (active),-84.6% (active)
O=C(Cc1ccccc1)Nc1nc(O)c(/C=C2\C(=O)C=Cc3ccccc32)s1,100%,98.2%,107%,,85.2%,90.5%,,102%,111%,104%,100%,106%,98.1%,111%,99.2%,103%,102%,106%,89.7%
Cc1ccc(C2=Nc3c(N)ncnc3NC(c3ccc4c(c3)OCO4)C2)cc1 (stereo unspecified),85.1%,102%,64.5%,42.4%,8.52% (active),47.2%,56.4%,80.8%,37.3%,98%,14.8%,51.8%,61.3%,59.4%,72.9%,40.8%,67.7%,96.2%,39%
COc1ccc(C(c2cc(OC)c(OC)c(OC)c2)N2CCN(c3ccccc3)CC2)cc1 (stereo unspecified),101%,83.7%,88.9%,96.9%,86.7%,56.5%,85.7%,101%,92.7%,113%,41.6%,99.7%,92.3%,96.2%,95.8%,92.3%,94.4%,81.3%,76.3%
O=C(O)c1[nH]c(=O)[nH]c(=O)c1[N+](=O)[O-],108%,119%,104%,115%,88%,138%,106%,106%,112%,134%,89.7%,124%,110%,113%,117%,104%,103%,97.7%,110%
Cc1cc(=O)[nH]c2c(C#N)cnn12,96.4%,101%,105%,104%,109%,89.1%,97.5%,105%,114%,104%,103%,98.9%,104%,110%,99.9%,101%,101%,96.7%,105%
CCc1ccc(C(=O)/C=C/C23c4ccccc4C(c4ccccc42)C2C(=O)NC(=O)C23)cc1 (stereo unspecified),42.3%,15.8%,-3.98% (active),5.14% (active),-17% (active),-12.6% (active),21.5%,-12.8% (active),-25.9% (active),12.6%,8.82% (active),-59.9% (active),9.93% (active),-48.7% (active),26.5%,12.9%,11%,27.8%,
COc1ccc2c(c1)c(-c1noc(C(=O)c3cn(C)c4ccc(Br)cc34)n1)cn2C,93.8%,97%,93.9%,105%,108%,76.9%,84.5%,112%,110%,113%,88%,93.9%,103%,114%,99.2%,117%,101%,92.7%,97%
CN(C)CCNc1nc2c3cc(Cl)ccc3nn2c2ccccc12,61.1%,40.2%,43.9%,15.8%,36.8%,67%,31.5%,38.1%,26.3%,54.3%,46.5%,42%,46.8%,4.75% (active),45.7%,26.9%,36.8%,52.5%,62.1%
CC(C)CCC[C@@H](C)[C@H]1CC[C@H]2[C@@H]3CC=C4C[C@@H](C(C(=O)O)C(=O)O)CC[C@]4(C)[C@H]3CC[C@]12C,-62.9% (active),-0.312% (active),-54.8% (active),-71.5% (active),8.17% (active),-28.7% (active),-51.7% (active),-58.6% (active),-91.1% (active),-83.5% (active),-48.3% (active),-43% (active),-28.2% (active),-49.8% (active),-24.6% (active),-61.2% (active),-27.3% (active),-49.8% (active),-72.9% (active)
CCC(=C(c1ccc(OCCN2CCCC2)cc1)c1ccc(OCCN2CCCC2)cc1)c1ccc(Cl)cc1,105%,20%,60.2%,-86.9% (active),38.7%,23.5%,-28% (active),-94.2% (active),-64.8% (active),26.4%,-21.2% (active),-82.1% (active),-70.9% (active),13.7%,49.8%,-61.9% (active),-88.4% (active),-58% (active),-75% (active)
O=C1/C(=C/c2ccc(Cl)cc2)COc2ccc(O)c(O)c21,90.6%,37.5%,-22.7% (active),31.1%,,-60.9% (active),42.9%,-80.8% (active),27.7%,21.4%,13.1%,7.38% (active),-17.8% (active),9.7% (active),-0.809% (active),77.1%,-76% (active),10.1%,30.9%
COc1ccc2[nH]cc(-c3nc(-c4c[nH]c5ccncc45)cs3)c2c1,93.3%,67.6%,27.6%,-20.7% (active),62.5%,-18.8% (active),24%,-86% (active),-62.8% (active),32.9%,-37.9% (active),-77.5% (active),-35% (active),-0.983% (active),65.3%,-57.1% (active),-83.4% (active),82%,-74% (active)
